# Source: PubChem BioAssay (EPA / NIEHS)
# Results filed as inconclusive are left out. Activity calls are given as the source filed them. How the source made its calls: active means hit-call score of the fitted dose curve at least 0.9, where 1 is the maximum; inconclusive means response in the unintended direction; inactive means score below 0.9.
# Key:
# [1] = ACEA_AR_agonist_AUC_viability: ACEA Biosciences xCELLigence Real-Time Cell Analysis on Androgen Receptor Agonism for Viability (AID 2283775);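 on AC50: viability read 80 hours after compound addition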
# Summary of the method: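 Read-out is area under the impedance curve at 80 h post-dose in 22Rv1 cells, with DMSO as baseline and signal loss taken as reduced viability. Compounds ran in duplicate from 100 uM final.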
# [2] = ACEA_AR_antagonist_AUC_viability: ACEA Biosciences xCELLigence Real-Time Cell Analysis on Androgen Receptor Antagonism for Viability (AID 2283776);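 further: 22Rv1 human prostate cancer cells growing on impedance electrode plates; area under impedance growth curve at 80 h after dosing as viability; hits lower the growth signal relative to DMSO meaning cytotoxicity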
# Summary of the method: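 Viability endpoint from label-free cell-index monitoring: 22Rv1 cultures treated with an eight-point 1:4 dilution series starting at 100 uM final, AUC at 80 h fitted against DMSO.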
# [3] = ACEA_ER_AUC_viability: ACEA Biosciences xCELLigence Real-Time Cell Analysis on Estrogen Receptor Agonism for Viability (AID 2283782);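 further: continuous compound exposure with impedance area under curve over 80 h; hit means loss of impedance signal meaning reduced cell growth or viability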
# Summary of the method: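 T47D cells preconditioned in phenol red-free RPMI with charcoal-stripped FBS, then dosed with 8-point 1:4 series from 100 uM (up to 0.5% DMSO). Impedance monitored up to ~80 h; area-under-curve loss versus DMSO taken as viability.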
# AR (gene 367) [4] = target: AR (gene 367) (UniProt P10275); assay: ACEA_AR_antagonist_80hr: ACEA Biosciences xCELLigence Real-Time Cell Analysis on Androgen Receptor Antagonism for Proliferation (AID 2283787);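 further: 22Rv1 human prostate cancer cells with growth followed by electrical impedance; hits lower the impedance growth signal relative to DMSO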
# Chain of AR (gene 367) (P10275 whole entry, looked up): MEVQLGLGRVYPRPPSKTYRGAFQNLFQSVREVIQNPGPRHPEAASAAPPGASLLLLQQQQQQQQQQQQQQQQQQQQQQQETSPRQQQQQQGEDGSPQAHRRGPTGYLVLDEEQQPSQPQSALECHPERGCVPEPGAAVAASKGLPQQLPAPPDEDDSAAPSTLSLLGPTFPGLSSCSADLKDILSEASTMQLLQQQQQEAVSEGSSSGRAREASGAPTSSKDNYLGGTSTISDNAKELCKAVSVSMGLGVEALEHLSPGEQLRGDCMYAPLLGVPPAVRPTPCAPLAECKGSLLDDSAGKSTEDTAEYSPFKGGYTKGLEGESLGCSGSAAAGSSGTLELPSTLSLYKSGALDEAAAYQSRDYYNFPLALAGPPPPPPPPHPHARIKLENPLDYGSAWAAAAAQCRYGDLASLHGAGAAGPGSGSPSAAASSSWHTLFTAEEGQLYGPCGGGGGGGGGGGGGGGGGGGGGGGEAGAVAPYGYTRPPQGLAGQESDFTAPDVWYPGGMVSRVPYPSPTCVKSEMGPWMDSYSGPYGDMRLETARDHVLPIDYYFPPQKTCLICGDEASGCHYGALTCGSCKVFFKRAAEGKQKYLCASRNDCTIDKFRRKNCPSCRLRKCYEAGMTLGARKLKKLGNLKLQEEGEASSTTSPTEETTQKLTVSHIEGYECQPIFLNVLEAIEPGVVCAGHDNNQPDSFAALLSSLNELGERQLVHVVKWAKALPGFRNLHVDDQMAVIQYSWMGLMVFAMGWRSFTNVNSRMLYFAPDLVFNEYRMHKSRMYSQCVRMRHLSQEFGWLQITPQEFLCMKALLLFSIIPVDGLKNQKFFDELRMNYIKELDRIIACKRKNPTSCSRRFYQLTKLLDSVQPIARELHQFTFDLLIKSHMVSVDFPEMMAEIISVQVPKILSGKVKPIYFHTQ
# Summary of the method: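 22Rv1 cells in assay medium, growth tracked by electrical impedance; compounds eight-point 1:4 dilutions from 100 uM final, duplicate plates. Endpoint at 80 h; loss of signal versus DMSO.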
# AR (gene 367) [5] = target: AR (gene 367) (UniProt P10275); assay: ACEA_AR_agonist_80hr: ACEA Biosciences xCELLigence Real-Time Cell Analysis on Androgen Receptor Agonism for Proliferation (AID 2283783);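 further: hits increase impedance growth signal above DMSO baseline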
# Summary of the method: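 Proliferation of 22Rv1 prostate cancer cells tracked by electrical impedance, endpoint taken at 80 hours after dosing. Eight-point 1:4 dilutions from 100 uM maximum final, duplicate; testosterone and MG132 as positive controls, assay media as negative.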
structure (smiles),measurement,setting,value
O=[N+]([O-])c1ccc(O)cc1C(F)(F)F,AC50,[1],12.3 µM (active)
same,AC50,[2],12.9 µM (active)
same,AC50,[3],86.6 µM (active)
C=CC(=O)OCCCC,outcome,[1],inactive
same,outcome,[2],inactive
CCCCCCC(CO)CCCC (stereo not given),outcome,[1],inactive
same,outcome,[2],inactive
same,AC50,[3],76.9 µM (active)
C[Si](C)(C)O[Si](C)(C)C,outcome,[1],inactive
same,outcome,[2],inactive
Nc1ccc(N)c2c1C(=O)c1ccccc1C2=O,AC50,[1],9.05 µM (active)
same,AC50,[2],12.7 µM (active)
same,outcome,[3],inactive
same,AC50,AR (gene 367) [4],16.6 µM (active)
C#CC(C)(O)CC(C)C (stereo not given),outcome,[1],inactive
same,outcome,[2],inactive
CCCCCCCC(=O)OCC(O)CO (stereo not given),outcome,[1],inactive
same,outcome,[2],inactive
same,outcome,[3],inactive
CCCOCCO,outcome,[1],inactive
same,outcome,[2],inactive
same,outcome,[3],inactive
CCCCCCCC/C=C\CCCCCCCC(=O)OCC,outcome,[1],inactive
same,outcome,[2],inactive
same,outcome,[3],inactive
O=Cc1ccccc1S(=O)(=O)O,AC50,[1],1.24 µM (active)
same,outcome,[2],inactive
CN1C(=O)c2ccccc2C1=O,outcome,[1],inactive
same,outcome,[2],inactive
same,outcome,[3],inactive
CCCCOC(=O)CCCCCCCC(=O)OCCCC,outcome,[1],inactive
same,outcome,[2],inactive
same,outcome,[3],inactive
CCC1(C)NC(=O)NC1=O (stereo not given),outcome,[1],inactive
same,outcome,[2],inactive
COS(=O)(=O)O,outcome,[1],inactive
same,outcome,[2],inactive
same,outcome,[3],inactive
OCC(O)c1ccccc1 (stereo not given),outcome,[1],inactive
same,outcome,[2],inactive
same,outcome,[3],inactive
O=P(O)(O)O,outcome,[1],inactive
same,AC50,[2],8.69 µM (active)
same,outcome,[3],inactive
CCCC(C)=O,outcome,[1],inactive
same,outcome,[2],inactive
same,outcome,[3],inactive
C[C@H]1O[C@@H](O[C@H]2[C@@H](O)C[C@H](O[C@H]3[C@@H](O)C[C@H](O[C@H]4CC[C@@]5(C)[C@H](CC[C@@H]6[C@@H]5C[C@@H](O)[C@]5(C)[C@@H](C7=CC(=O)OC7)CC[C@]65O)C4)O[C@@H]3C)O[C@@H]2C)C[C@H](O)[C@@H]1O,AC50,[1],0.00928 µM (active)
same,AC50,[2],0.0148 µM (active)
same,AC50,[3],0.0803 µM (active)
same,outcome,AR (gene 367) [5],inactive
same,AC50,AR (gene 367) [4],0.00928 µM (active)
CCCCCCCCSCCO,outcome,[1],inactive
same,outcome,[2],inactive
same,AC50,[3],70.5 µM (active)
same,outcome,AR (gene 367) [5],inactive
same,outcome,AR (gene 367) [4],inactive
COCCOCCOCCO,outcome,[1],inactive
same,outcome,[3],inactive
ON=C1CCCCC1,outcome,[2],inactive
same,outcome,[3],inactive
CC(=O)O[C@H]1C[C@@H]2CC[C@@]1(C)C2(C)C,outcome,[2],inactive
same,outcome,[3],inactive
same,outcome,AR (gene 367) [5],inactive
same,outcome,AR (gene 367) [4],inactive
